Results published in PubChem BioAssay AID1259240 (Keith Lab, Institute of Cancer Science, University of …, 2017).
Values without a mark were called inactive. Calls of active or inactive are those of the source. No stated cut-off is given here; in the data, active means fold change mostly below about -2 (no sharp cut-off); inactive means mostly above about -1.8.

Test: TERT promoter activity modulators, primary screen, cell-based, luciferase reporter, human (AID 1259240)
Settings: A2780 TERT promoter luciferase reporter, 16 h; at 20 µM, fold versus average of vehicle-only wells

Structure (SMILES) | fold change
O=C(Cc1ccc(NC2=NC3CS(=O)(=O)CC3S2)cc1)NCc1ccco1 (centres undefined) | -1.32
CN1C(=O)C(O)(CC(=O)c2ccccc2O)c2cc(Br)ccc21 (centres undefined) | 1.07
c1ccc2c(c1)nc(N1CCN(C3CCCCC3)CC1)c1nncn12 | 1.24
C=CCNc1nc2c(c(=O)[nH]c(=O)n2C)n1CCOc1ccccc1 | -1.07
CN(C)c1ccc(/C=c2\sc3nc(-c4ccco4)nn3c2=O)cc1 | 1.37
COc1ccc2cc3c(N)nn(C(=O)CN4CCOCC4)c3nc2c1 | -1.27
CCOc1nc(-c2ccncc2)nc2ccccc12 | -4.22 (active)
CCOC(=O)C1=C(CS(=O)(=O)c2ccc(F)c(Cl)c2)NC(=O)NC1c1ccc(Cl)cc1 (centres undefined) | 1.33
Cc1nc(SCc2c(F)cccc2Cl)c2c(=O)n(C)c(=O)n(C)c2n1 | 1.27
Cc1ccc(N2C(=O)c3n[nH]c(C)c3C2c2ccccc2Cl)cc1 (centres undefined) | -1.14
C=C1c2cc(CC)ccc2NC(=O)N1c1ccc(C)cc1 | 1.01
CCOC(=O)N1CCN(c2nc3ccccc3n3cnnc23)CC1 | 1.59
CCCc1nnc(NC(=O)Nc2ccccc2Cl)s1 | -1.54
CCOC(=O)N1CCC(Nc2c(N3CCN(c4ccccc4F)CC3)c(=O)c2=O)CC1 | -1.13
Brc1c(C[n+]2ccccc2)nc2ccccn12 | -1.91
COC(=O)C1Cc2cc(OC)c(OC)cc2C(Cc2ccc(OC)c(OC)c2)=N1 (centres undefined) | -1.78
CCOc1cc2c(cc1OCC)C(c1ccc(Cl)c(Cl)c1)CC(=O)N2 (centres undefined) | 1.29
O=C(CSc1nnc(Cc2cc(=O)[nH]c(=O)[nH]2)n1-c1ccc(Cl)cc1)c1ccccc1 | -1.09
Clc1ccc(Nc2c(-c3c[nH]c4ccccc34)nc3cnccn23)cc1 | -1.4
c1ccc(CNc2nc3ccccc3n3cnnc23)nc1 | 1.11
COC(=O)CSCc1nc2ccccc2[nH]c1=O | -1.41
CCC1(C)Cc2ccccc2-c2nc(NCCO)n(-c3ccccc3)c(=O)c21 (centres undefined) | -1.48
Cc1ccc(-n2c(C)c3c(C)nn4cc(C)cc4c3c2C)cc1 | -2.26 (active)
CCS(=O)(=O)Nc1cccc(C2=NN(S(C)(=O)=O)C(c3cccs3)C2)c1 (centres undefined) | -1.32
